Consider 40 compounds from PubChem BioAssay (NCATS).

Records with an inconclusive call do not appear. Activity calls are given as the source filed them. The call rests on the fitted dose curve; in most records, active means well fitted cell-killing curve with a large enough effect; inconclusive means small, poorly fitted or top-dose-only effect; inactive means no such curve, though single readings can be large or run the other way.
Potency means the concentration at half of the fitted maximal effect.

This assay can be described thus: qHTS of pediatric cancer cell lines to identify multiple opportunities for drug repurposing: Primary screen for LAN-5 cells (AID 1347100). The note with it: LAN-5 neuroblastoma viability, CellTiter-Glo luminescence, 48 h; series mostly up to 46 µM; activity change, negative = cytotoxic: at the top concentration. The source says: Drug repurposing or repositioning has been offered as a strategy for drug development in oncology programs. This approach has special potential for childhood cancers and other rare or orphan diseases, where the expected return on new drug development has been a disincentive to pharmaceuticals.
In this project we exploit the poly-pharmacology of drugs to discover new indications via phenotypic screening of a panel of 19 well-characterized cell lines derived from solid tumors seen in children and adolescents. The goal is to identify approved drugs with previously unrecognized anticancer properties that has the potential to reveal new mechanisms and biological processes involved in carcinogenesis or drug resistance. We employed a titration-based paradigm (quantitative high-throughput screening or qHTS), where all compounds were tested at multiple concentrations for their effect on cell viability. Concentration-response curves (CRCs) were derived directly from the primary screen, and both potency and efficacy values were used to identify compounds with robust bioactivity profiles. We screened the NIH Chemical Genomics Center (NCGC) Pharmaceutical Collection (NPC) and Mechanism Interrogation Plate (MIPE) small molecule collections of approved and investigational compounds against these cell lines; and measured metabolically active cells after 48 hours of compound treatment as a proxy for cell viability.
Assay Submitter: Nathalia J. Martinez, National Center for Advancing Translational Sciences, National Institutes of Health, Rockville, MD, USA; email: natalia.martinez@nih.gov
[1] Shen, M et al. Quantitative high-throughput phenotypic screening of pediatric cancer cell lines identifies multiple opportunities for drug repurposing. Oncotarget 2017 Dec 19;9(4):4758-4772. PMID 29435139.
The cells were obtained from University of North Carolina (UNC), Pediatric Preclinical Testing Program (PPT), and Coriell Institute (CI).
qHTS cell viability assay:
Cells were assayed in growth media at a density of 500-1,000 cells/well. Five microliters of cells were dispensed into 1,536-well, white, solid-bottom, TC-treated plates (Greiner Bio One) using a multidrop dispenser and incubated at 37 degrees C, 5% CO2, under a humidified atmosphere for 5 hours. Twenty-three nanoliters of compounds and controls (neutral control DMSO or positive control bortezomib at final concentration of 2.3 µM) were subsequently transferred by Kalypsys pintool. For primary screens, the MIPE collection was tested at 11-point dilutions (final concentrations range from 0.78 nM to 46 µM) and the NPC collection at 8-point dilutions (final concentrations range from 0.59 nM to 46 µM). Compounds tested in follow-up screens were assayed at 11-point dilutions. Cells were incubated for 48 hours, followed by addition of 3 µL of CellTiter-Glo (Promega). After a 15 min incubation at room temperature, samples were analyzed for luminescence intensity using a ViewLux High-throughput CCD imager equipped with clear filters.
As to `COc1cc(C=O)ccc1O`, the “activity change, negative = cytotoxic” value is 11.5% (inactive).
On to `CC(=O)c1cc2ccccc2s1`, for which the “activity change, negative = cytotoxic” value is 4.9% (inactive).
Consider `O=C(CCCCCCCCC#CI)Oc1ccccc1`, for which the “activity change, negative = cytotoxic” value was 13.9% (inactive).
Consider `CCCC(=O)O[C@]1(C(=O)COC(=O)CC)CC[C@H]2[C@@H]3CCC4=CC(=O)CC[C@]4(C)[C@H]3[C@@H](O)C[C@@]21C`, for which the “activity change, negative = cytotoxic” value was 2.21% [at 16.1 µM] (inactive).
The same measure, in the same setting: with `N#CC1(c2ccc(F)cc2)CCC(=O)CC1` the figure was -2.96% (inactive).
On to `O=[N+]([O-])c1ccc(O)c2ncccc12`, for which the Potency was 3.76 µM (active).
On to `Cc1cccc(OCC(O)CNC(C)(C)C)c1C` (stereo not given), for which the “activity change, negative = cytotoxic” value was -10.8% (inactive).
As for `CNC(=O)c1c(I)c(NC(C)=O)c(I)c(C(=O)O)c1I`, the “activity change, negative = cytotoxic” value was 10% (inactive).
On the same count and under the same terms, the same measure for `CC(C)(C)c1ccc(C(=O)CCCCl)cc1`: 24.9% (inactive).
For the compound `O=c1[nH]sc2cc(Cl)ccc12`, the Potency is 0.001 µM (active).
As to `C/C(=C(/OCCOc1ccc(Cl)cc1)c1ccc(Cl)cc1Cl)n1ccnc1`, the “activity change, negative = cytotoxic” value was -21.9% (inactive).
Take `CCN(CC)C(=O)C1CN2CCc3cc(OC)c(OC)cc3C2CC1OC(C)=O` (stereo not given): the “activity change, negative = cytotoxic” value is 7.18% (inactive).
As for `CN1CCCN(C(c2ccccc2)c2ccc(Cl)cc2)CC1` (stereo not given), the Potency was 15 µM (active).
In the case of `CCNC(=O)NCCCOc1cccc(CN2CCCCC2)c1`, the “activity change, negative = cytotoxic” value is -18.3% (inactive).
In the case of `C[C@H]1C[C@@H]2[C@H]([C@@H](O)C[C@@]3(C)[C@H]2CC[C@]3(O)C(=O)CO)[C@@]2(C)C=CC(=O)C=C12`, the “activity change, negative = cytotoxic” value is 3.65% (inactive).
Still for that read-out and setting: with `O=C(CCCl)NCc1ccccc1` the figure was 15.6% (inactive); with `Oc1cccc2[nH]ccc12`, -0.387% (inactive); with `CN(C)CCN1CCN(c2cccc(Cl)c2)C1=O`, 7.26% (inactive).
As to `Nc1ccc(O)cc1`, the Potency was 15 µM (active).
Consider `CCCc1ncc(C(=O)O)s1`, for which the “activity change, negative = cytotoxic” value is 15.9% (inactive).
Take `COC(=O)C1=C(C)NC(C)=C(C(=O)OCCc2ccc(N3CCN(C(c4ccccc4)c4ccccc4)CC3)cc2)C1c1cccc([N+](=O)[O-])c1` (stereo not given): the “activity change, negative = cytotoxic” value was 0.375% (inactive).
On to `CCCCNc1ccc(C(=O)OCCN(CC)CC)cc1`, for which the “activity change, negative = cytotoxic” value is -2.84% (inactive).
The same measure, in the same setting: with `CCOC(=O)c1cc(=O)c2c(OCC(COc3cccc4oc(C(=O)OCC)cc(=O)c34)OC(=O)[C@@H](N)CCCCN)cccc2o1` the figure was 15.2% (inactive).
With `CCC(=O)O[C@]1(C(=O)COC)[C@@H](C)C[C@H]2[C@@H]3CCC4=CC(=O)C=C[C@]4(C)C3(F)[C@@H](O)C[C@@]21C` (stereo not given in full), the “activity change, negative = cytotoxic” value is 5.67% (inactive).
Consider `C=CC[N+]1([C@H]2C[C@H]3[C@@H]4CC[C@H]5C[C@H](OC(C)=O)[C@@H](N6CCCCC6)C[C@]5(C)[C@H]4CC[C@]3(C)[C@H]2OC(=O)CC)CCCCC1`, for which the “activity change, negative = cytotoxic” value is 16.9% (inactive).
As to `O=C1NCCN1CCN1CCC(c2cn(-c3ccc(F)cc3)c3ccc(Cl)cc23)CC1`, the Potency is 8.41 µM (active).
For `NC(=O)NC1N=C([O][Al])NC1=O` (stereo not given), the “activity change, negative = cytotoxic” value was 5.95% (inactive).
With `Cc1ccc(C(=O)Oc2ccc(C(O)CNC(C)(C)C)cc2OC(=O)c2ccc(C)cc2)cc1` (stereo not given), the “activity change, negative = cytotoxic” value is 4.98% (inactive).
For the compound `C[C@H]1C[C@H]2[C@@H]3CCC4=CC(=O)C=C[C@]4(C)[C@H]3C(=O)C[C@]2(C)[C@@]1(O)C(=O)CO`, the “activity change, negative = cytotoxic” value is -13.1% (inactive).
Turning to `CCOC(=O)CN1CCCC1=O`, the “activity change, negative = cytotoxic” value is 6.43% (inactive).
On to `CN(C(=O)C(Cl)Cl)c1ccc(OC(=O)c2ccco2)cc1`, for which the “activity change, negative = cytotoxic” value was 10.8% (inactive).
With `CN1CCN(N)CC1`, the “activity change, negative = cytotoxic” value is -4.36% (inactive).
With `O=C(O)[C@@H](O)[C@H](O)[C@H](O)[C@@H](O)C(=O)O`, the “activity change, negative = cytotoxic” value is 1.14% (inactive).
As for `CCc1cc(S(=O)(=O)O)c2cc(C(C)C)cccc1-2`, the “activity change, negative = cytotoxic” value is 12.1% (inactive).
In the case of `CCCCN(CCN(CCCC)C(=O)N1CCOCC1)C(=O)N1CCOCC1`, the “activity change, negative = cytotoxic” value was 7.18% (inactive).
Take `O=C1Nc2ccccc2C1(c1ccc(O)cc1)c1ccc(O)cc1`: the “activity change, negative = cytotoxic” value is -1.11% (inactive).
In the case of `C1=CC2C3C=CC(C3)C2C1` (stereo not given), the “activity change, negative = cytotoxic” value is 35.1% [at 92.7 µM] (inactive).
On to `CCCCC/C=C\C/C=C\CCCCCCCC(=O)NC(C)c1ccccc1` (stereo not given), for which the “activity change, negative = cytotoxic” value was 3.44% (inactive).
As to `CCn1ccc(NS(=O)(=O)c2ccc(N)cc2)nc1=O`, the “activity change, negative = cytotoxic” value is 2.74% (inactive).
Regarding `CCCC(CCC)(C(=O)OCC)C(=O)OCC`, the “activity change, negative = cytotoxic” value is 4.59% (inactive).
